The source made the active and inactive calls.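 How the source made its calls, unless noted: active means inhibition above 20% together with a positive visual image hit; inconclusive means visual image hit but inhibition not above 20%; inactive means no visual image hit.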
How the values were obtained:
[1] = inhibitors of TNFa-induced NFkB p65 translocation, primary screen, imaging, HUVEC, MLSMR starter and 10KST1 sets (AID 438); details: HUVEC TNFa-induced p65 nuclear translocation; cell count: measured here: nuclei count (cytotoxicity indicator), at 2.08 µM; inhibition: at 2 µM, stronger effect = higher value, 0% TNFa-plus-vehicle, 100% no-TNFa wells;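 further: compound added about 3h40 before a 20 min TNFalpha stimulation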;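 on inhibition: signal is the nuclear over cytoplasmic p65 intensity ratio per well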
[2] = reduction of polyQ htt aggregates in cells – imaging, exon1htt(103Q)mCFP cells, high-content imaging, primary screen (AID 483;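 active means visual image review flags a hit and inhibition of aggregation exceeds 20%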;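 further: compound exposure lasted 3 days before fixation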;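 on nuclei count: percent of the per-plate median nuclei count of sample wells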); details: exon1htt(103Q)mCFP cell line, aggregate imaging, at 2 µM; inhibition of aggregation: stronger effect = higher value; nuclei count: measured here: cell count, toxicity
[3] = endothelial E-selectin expression blockers – imaging, HUVEC, immunofluorescence, MLSMR starter and 10KST1 sets, primary screen (AID 487;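 active means visually confirmed hit in the image check and inhibition above 20%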;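 on inhibition: signal is fraction of cell area covered by stained E-selectin grains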;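 on nuclei count: 100% = median nuclei count of all wells on the same plate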); details: HUVEC TNFalpha-induced E-selectin immunofluorescence imaging, at 2 µM; inhibition: stronger effect = higher value; nuclei count: measured here: cell number, toxicity
[4] = molecular target: Voltage-gated potassium channel subunit beta-2 (Rattus norvegicus) (UniProt P62483); test: inhibitors of rat Kvbeta2 reductase activity – biochemical, NADPH fluorescence, primary screen (AID 622;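 active means fluorescence slope higher than the sample average by over 3 SD, cut at about -0.22 in these data, passing the limit was not always enough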;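 further: slope of raw intensity against log time taken from 70 to 1610 s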); details: recombinant KvBeta, 4-cyanobenzaldehyde reduction, at 10 µM, stronger effect = higher value
Sequence of Voltage-gated potassium channel subunit beta-2 (Rattus norvegicus) (P62483 whole entry, looked up): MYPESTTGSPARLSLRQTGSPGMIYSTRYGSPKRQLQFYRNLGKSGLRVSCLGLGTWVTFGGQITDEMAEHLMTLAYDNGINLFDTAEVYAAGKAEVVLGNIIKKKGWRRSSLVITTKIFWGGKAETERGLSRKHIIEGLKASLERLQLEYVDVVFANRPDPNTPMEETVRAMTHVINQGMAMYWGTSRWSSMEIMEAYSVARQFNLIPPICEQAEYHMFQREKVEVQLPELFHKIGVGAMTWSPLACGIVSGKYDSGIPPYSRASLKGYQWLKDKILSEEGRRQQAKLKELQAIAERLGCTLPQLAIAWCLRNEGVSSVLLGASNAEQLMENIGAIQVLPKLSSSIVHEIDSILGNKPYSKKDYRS

[5] = molecular target: Voltage-gated potassium channel subunit beta-2 (Rattus norvegicus) (UniProt P62483); test: enhancers of rat Kvbeta2 NADPH turnover – biochemical, NADPH fluorescence, primary screen (AID 623;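 active means NADPH fluorescence slope more negative than the mean of all samples by about 3 SD, 99.7% confidence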;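 further: fluorescence intensity change per second fitted from 20 to 320 s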); details: Recombinant KvBeta, NADPH fluorescence decrease slope, 10 min; at 10 µM; stronger effect = lower value
[6] = molecular target: Alpha-2C adrenergic receptor (Homo sapiens) (UniProt P18825); test: compounds altering alpha2C-coupled GIRK flux – cell-based, HEK293 alpha2C/GIRK1/2, thallium flux, primary screen (AID 624;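 active means fluorescence slope after compound addition differing from the mean of all screened samples at 99.7% confidence, in either direction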;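 further: slope of fluorescence ratio to pre-addition baseline per second over 15 to 24 s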); details: thallium flux BTC fluorescence, at 10 µM, actives lie on both sides
Sequence of Alpha-2C adrenergic receptor (Homo sapiens) (P18825 whole entry, looked up): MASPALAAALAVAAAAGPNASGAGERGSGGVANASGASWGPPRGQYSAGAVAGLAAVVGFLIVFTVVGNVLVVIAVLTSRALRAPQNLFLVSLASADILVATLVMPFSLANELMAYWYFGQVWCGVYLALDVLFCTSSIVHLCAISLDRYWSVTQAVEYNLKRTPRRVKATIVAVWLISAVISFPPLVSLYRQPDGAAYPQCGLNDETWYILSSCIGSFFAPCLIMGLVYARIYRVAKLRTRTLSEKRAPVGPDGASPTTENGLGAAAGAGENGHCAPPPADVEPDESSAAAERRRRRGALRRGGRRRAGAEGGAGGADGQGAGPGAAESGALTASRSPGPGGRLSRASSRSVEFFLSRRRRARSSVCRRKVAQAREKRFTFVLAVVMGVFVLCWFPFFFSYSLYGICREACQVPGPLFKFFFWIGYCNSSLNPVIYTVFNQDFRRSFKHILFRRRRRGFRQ

[7] = blockers of RIG-like receptor reporter activation – cell-based, Sendai virus stimulus, luciferase, 10K MLSCN set, TLR/RLR signaling modifier project, primary screen (AID 602276;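 active means inhibition at or above 50% at 10 µM; inactive means inhibition below 50%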;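 further: firefly luciferase from ISG56 promoter only with Renilla not read in this screen; 0% = Sendai virus plus DMSO and 100% = medium plus DMSO without virus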); details: HEK293 RL24 IRF3 luciferase reporter, at 10 µM, stronger effect = higher value
[8] = TLR3 IRF3 reporter activation blockers – cell-based, poly I:C stimulus, luciferase, 10K MLSCN set, primary screen (AID 602277;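 active means inhibition of the reporter signal at or above 50%; inactive means inhibition below 50%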); details: HEK293-TLR3 RL24 IRF3 luciferase reporter, at 10 µM, stronger effect = higher value

Structure (SMILES) | cell count [1] | inhibition [1] | inhibition of aggregation [2] | nuclei count [2] | inhibition [3] | nuclei count [3] | fluorescence slope [4] | NADPH fluorescence slope [5] | slope [6] | inhibition [7] | inhibition [8]
O=C1OCc2cc(NC(=O)C3CCCO3)ccc21 (stereo not drawn) | 790 | -8.1% (inactive) | 13.1% (inactive) | 111% | -31.8% (inactive) | 111% | -0.379 (inactive) | 5.7e-07 (inactive) | 0.00421 (inactive) | 3.9% (inactive) | 13.5% (inactive)
CCn1c(SCC(=O)Nc2cc(C)ccc2C)nc2c(c1=O)SC(C)C2 (stereo not drawn) | 680 | -8.2% (inactive) | -17.3% (inactive) | 98% | -39.2% (inactive) | 110% | -0.584 (inactive) | -2.9e-05 (inactive) | 0.0063 (inactive) | -13.9% (inactive) | 2.03% (inactive)
c1ccc(OCCCn2nnc(-c3cccnc3)n2)cc1 | 340 | 0.3% (inactive) | 12.8% (inactive) | 95.2% | -79.2% (inactive) | 121% | -0.343 (inactive) | 4.3e-06 (inactive) | 0.0037 (inactive) | 2.51% (inactive) | -2.63% (inactive)
O=C(Nc1nnc(-c2ccc(Cl)cc2)o1)C1CCCCC1 | 673 | 1.8% (inactive) | 18.6% (inactive) | 96.8% | -21.5% (inactive) | 115% | -0.443 (inactive) | -6.8e-05 (inactive) | 0.00624 (inactive) | 6.6% (inactive) | 3.98% (inactive)
CCOC(=O)C1CCN(Cc2ccc(F)c(Br)c2)CC1 | 313 | 3.4% (inactive) | -23.7% (inactive) | 110% | -156% (inactive) | 140% | -0.414 (inactive) | 2e-06 (inactive) | 0.00431 (inactive) | 9.36% (inactive) | 20.4% (inactive)
CN1CCc2nc(SCCOc3ccccc3)c(C#N)cc2C1 | 319 | -4% (inactive) | 0% (inactive) | 93.7% | -44.8% (inactive) | 114% | -0.346 (inactive) | -9.3e-07 (inactive) | 0.00342 (inactive) | -2.8% (inactive) | 2.79% (inactive)
Cc1cccnc1-n1c(CCN2C(=O)c3ccccc3C2=O)nc2ccccc2c1=O | 359 | -5.4% (inactive) | 12.7% (inactive) | 84.4% | -12.9% (inactive) | 83.7% | -0.327 (inactive) | -7.6e-06 (inactive) | 0.00629 (inactive) | 2.74% (inactive) | 2.5% (inactive)
O=C(c1ccccc1)c1ccncc1 | 391 | 7% (inactive) | -9.4% (inactive) | 103% | -5.9% (inactive) | 119% | -0.399 (inactive) | -2.9e-05 (inactive) | 0.0031 (inactive) | 19% (inactive) | 27.8% (inactive)
Cc1cc2cc(CN(CCCN3CCOCC3)C(=O)NC3CCCCC3)c(=O)[nH]c2cc1C | 540 | -2.5% (inactive) | -7.3% (inactive) | 93.3% | 0.4% (inactive) | 105% | -0.484 (inactive) | 6.2e-07 (inactive) | 0.00496 (inactive) | 10.2% (inactive) | 34.8% (inactive)
COc1ccc(OC)c(S(=O)(=O)NCCC2=CCCCC2)c1 | 677 | -3.6% (inactive) | -18.8% (inactive) | 91.5% | 16.5% (inactive) | 95% | -0.486 (inactive) | -4.4e-05 (inactive) | 0.00446 (inactive) | -1.71% (inactive) | 24.3% (inactive)
O=C(NC1CC1)C1CCC(=O)N1C1CCCC1 (stereo not drawn) | 435 | -6.7% (inactive) | -18.4% (inactive) | 119% | -184% (inactive) | 246% | -0.47 (inactive) | 2.9e-05 (inactive) | 0.00569 (inactive) | 7.79% (inactive) | 14.9% (inactive)
O=C(Sc1nnnn1C1CCCCC1)c1cccs1 | 242 | 13.8% (inactive) | 7.4% (inactive) | 91.3% | -291% (inactive) | 129% | -0.317 (inactive) | 1.5e-05 (inactive) | 0.00618 (inactive) | 15.9% (inactive) | 13.5% (inactive)
O=C(NCCc1c[nH]c2ccccc12)c1cnc2n(c1=O)CCS2 | 532 | 6.3% (inactive) | -8.9% (inactive) | 103% | -35.9% (inactive) | 90.6% | -0.547 (inactive) | -2.5e-05 (inactive) | 0.00796 (inactive) | -48.8% (inactive) | -79.3% (inactive)
COC(=O)c1ccc(-c2ccco2)n1Cc1nc(-c2ccc(OC)c(OC)c2)oc1C | 470 | -0.5% (inactive) | 19% (inactive) | 113% | -28% (inactive) | 93.4% | -0.308 (inactive) | -4.8e-05 (inactive) | 0.00465 (inactive) | 12.2% (inactive) | -0.464% (inactive)
O=c1c2ccccc2nnn1CSc1nnc2sc3ccccc3n12 | 558 | -14.2% (inactive) | -28.8% (inactive) | 109% | -56% (inactive) | 111% | -0.521 (inactive) | -4.5e-05 (inactive) | 0.00436 (inactive) | 49% (inactive) | 42.1% (inactive)
CCOC(=O)c1ccc(N2C(=O)CC(N3CCN(C/C=C/c4ccccc4)CC3)C2=O)cc1 (stereo not drawn) | 375 | -4.9% (inactive) | -10.3% (inactive) | 103% | -52.6% (inactive) | 125% | -0.39 (inactive) | 1.2e-05 (inactive) | 0.008 (inactive) | 9.04% (inactive) | 16.7% (inactive)
O=C(Cn1ncc2c1-c1ccccc1OC2)N1CCc2ccccc21 | 678 | 4.4% (inactive) | 10.6% (inactive) | 84.5% | 4.3% (inactive) | 108% | -0.587 (inactive) | 6e-06 (inactive) | 0.00757 (inactive) | 5.8% (inactive) | 1.51% (inactive)
COC(=O)c1c(N)sc(C(=O)N2CCOCC2)c1C | 261 | -5.1% (inactive) | 3% (inactive) | 82.3% | 60.2% (inactive) | 32.3% | -0.439 (inactive) | -5.8e-06 (inactive) | 0.00581 (inactive) | -4.15% (inactive) | -5.07% (inactive)
Cn1cc(C2NC(=O)c3c(sc4c3CCCC4)N2)c2ccccc21 (stereo not drawn) | 561 | 9.2% (inactive) | 17.3% (inactive) | 98.8% | -37.2% (inactive) | 112% | -0.384 (inactive) | 3.8e-05 (inactive) | 0.00476 (inactive) | 2.79% (inactive) | 21.2% (inactive)
CCCCOn1c(C)c(C(=O)OCC)c2c3nonc3ccc21 | 596 | -27.1% (inactive) | -30.2% (inactive) | 116% | -12.4% (inactive) | 101% | -0.458 (inactive) | 6.8e-06 (inactive) | 0.00452 (inactive) | -10.2% (inactive) | -12.6% (inactive)
OCCNCCCCOc1ccccc1F | 765 | -1.5% (inactive) | -2.5% (inactive) | 91.8% | 33.1% (inactive) | 91.1% | -0.387 (inactive) | 1.2e-05 (inactive) | 0.00574 (inactive) | -4.78% (inactive) | 2.08% (inactive)
Cc1ccc(CCC(=O)Nc2ccc(S(N)(=O)=O)cc2)o1 | 543 | 0% (inactive) | -16.3% (inactive) | 111% | -67.7% (inactive) | 99.7% | -0.614 (inactive) | 5.3e-06 (inactive) | 0.00583 (inactive) | -2.49% (inactive) | 2.2% (inactive)
O=C1NC2=C(C(=O)CCC2)C(c2ccc3ncccc3c2)N1 (stereo not drawn) | 513 | 1.5% (inactive) | 1.9% (inactive) | 126% | -13.9% (inactive) | 116% | -0.541 (inactive) | -5e-05 (inactive) | 0.00696 (inactive) | 9.39% (inactive) | 8.99% (inactive)
Cc1nc(CCNC(=O)c2ccccc2)cs1 | 347 | -6% (inactive) | 4.7% (inactive) | 102% | -51.1% (inactive) | 127% | -0.486 (inactive) | 9.5e-06 (inactive) | 0.00492 (inactive) | 9.26% (inactive) | -2.39% (inactive)
CCOc1ccc(C2C(C#N)=C(N)Oc3cc(C)n(Cc4ccco4)c(=O)c32)cc1OC (stereo not drawn) | 746 | 2.4% (inactive) | 9.6% (inactive) | 74% | -11.3% (inactive) | 105% | -0.491 (inactive) | -2e-05 (inactive) | 0.00471 (inactive) | 7.22% (inactive) | 11.1% (inactive)
CCN(CC)CCCN1C(=O)C(O)=C(C(C)=O)C1c1cccc(OC)c1 (stereo not drawn) | 468 | 7.8% (inactive) | 3.9% (inactive) | 97.3% | -142% (inactive) | 105% | -0.367 (inactive) | -4.4e-05 (inactive) | 0.00698 (inactive) | 11.2% (inactive) | 13.5% (inactive)
CC(=O)Nc1ccc(S(=O)(=O)NCc2cn3c(C)csc3n2)cc1 | 531 | -7.6% (inactive) | -8.4% (inactive) | 104% | -29.8% (inactive) | 84.3% | -0.588 (inactive) | -3.6e-05 (inactive) | 0.00529 (inactive) | 1.88% (inactive) | 8.5% (inactive)
Cc1nc2sc(C(c3cccc(F)c3)N3CCOCC3)c(O)n2n1 (stereo not drawn) | 244 | -9% (inactive) | -29% (inactive) | 112% | -18.1% (inactive) | 119% | -0.502 (inactive) | -9.8e-05 (inactive) | 0.00576 (inactive) | -7.54% (inactive) | 99.3% (active)
